35 compounds from PubChem BioAssay can be followed below.

Sequence of Neurogenic locus notch homolog protein 2 (Homo sapiens) (Q04721 whole entry, looked up): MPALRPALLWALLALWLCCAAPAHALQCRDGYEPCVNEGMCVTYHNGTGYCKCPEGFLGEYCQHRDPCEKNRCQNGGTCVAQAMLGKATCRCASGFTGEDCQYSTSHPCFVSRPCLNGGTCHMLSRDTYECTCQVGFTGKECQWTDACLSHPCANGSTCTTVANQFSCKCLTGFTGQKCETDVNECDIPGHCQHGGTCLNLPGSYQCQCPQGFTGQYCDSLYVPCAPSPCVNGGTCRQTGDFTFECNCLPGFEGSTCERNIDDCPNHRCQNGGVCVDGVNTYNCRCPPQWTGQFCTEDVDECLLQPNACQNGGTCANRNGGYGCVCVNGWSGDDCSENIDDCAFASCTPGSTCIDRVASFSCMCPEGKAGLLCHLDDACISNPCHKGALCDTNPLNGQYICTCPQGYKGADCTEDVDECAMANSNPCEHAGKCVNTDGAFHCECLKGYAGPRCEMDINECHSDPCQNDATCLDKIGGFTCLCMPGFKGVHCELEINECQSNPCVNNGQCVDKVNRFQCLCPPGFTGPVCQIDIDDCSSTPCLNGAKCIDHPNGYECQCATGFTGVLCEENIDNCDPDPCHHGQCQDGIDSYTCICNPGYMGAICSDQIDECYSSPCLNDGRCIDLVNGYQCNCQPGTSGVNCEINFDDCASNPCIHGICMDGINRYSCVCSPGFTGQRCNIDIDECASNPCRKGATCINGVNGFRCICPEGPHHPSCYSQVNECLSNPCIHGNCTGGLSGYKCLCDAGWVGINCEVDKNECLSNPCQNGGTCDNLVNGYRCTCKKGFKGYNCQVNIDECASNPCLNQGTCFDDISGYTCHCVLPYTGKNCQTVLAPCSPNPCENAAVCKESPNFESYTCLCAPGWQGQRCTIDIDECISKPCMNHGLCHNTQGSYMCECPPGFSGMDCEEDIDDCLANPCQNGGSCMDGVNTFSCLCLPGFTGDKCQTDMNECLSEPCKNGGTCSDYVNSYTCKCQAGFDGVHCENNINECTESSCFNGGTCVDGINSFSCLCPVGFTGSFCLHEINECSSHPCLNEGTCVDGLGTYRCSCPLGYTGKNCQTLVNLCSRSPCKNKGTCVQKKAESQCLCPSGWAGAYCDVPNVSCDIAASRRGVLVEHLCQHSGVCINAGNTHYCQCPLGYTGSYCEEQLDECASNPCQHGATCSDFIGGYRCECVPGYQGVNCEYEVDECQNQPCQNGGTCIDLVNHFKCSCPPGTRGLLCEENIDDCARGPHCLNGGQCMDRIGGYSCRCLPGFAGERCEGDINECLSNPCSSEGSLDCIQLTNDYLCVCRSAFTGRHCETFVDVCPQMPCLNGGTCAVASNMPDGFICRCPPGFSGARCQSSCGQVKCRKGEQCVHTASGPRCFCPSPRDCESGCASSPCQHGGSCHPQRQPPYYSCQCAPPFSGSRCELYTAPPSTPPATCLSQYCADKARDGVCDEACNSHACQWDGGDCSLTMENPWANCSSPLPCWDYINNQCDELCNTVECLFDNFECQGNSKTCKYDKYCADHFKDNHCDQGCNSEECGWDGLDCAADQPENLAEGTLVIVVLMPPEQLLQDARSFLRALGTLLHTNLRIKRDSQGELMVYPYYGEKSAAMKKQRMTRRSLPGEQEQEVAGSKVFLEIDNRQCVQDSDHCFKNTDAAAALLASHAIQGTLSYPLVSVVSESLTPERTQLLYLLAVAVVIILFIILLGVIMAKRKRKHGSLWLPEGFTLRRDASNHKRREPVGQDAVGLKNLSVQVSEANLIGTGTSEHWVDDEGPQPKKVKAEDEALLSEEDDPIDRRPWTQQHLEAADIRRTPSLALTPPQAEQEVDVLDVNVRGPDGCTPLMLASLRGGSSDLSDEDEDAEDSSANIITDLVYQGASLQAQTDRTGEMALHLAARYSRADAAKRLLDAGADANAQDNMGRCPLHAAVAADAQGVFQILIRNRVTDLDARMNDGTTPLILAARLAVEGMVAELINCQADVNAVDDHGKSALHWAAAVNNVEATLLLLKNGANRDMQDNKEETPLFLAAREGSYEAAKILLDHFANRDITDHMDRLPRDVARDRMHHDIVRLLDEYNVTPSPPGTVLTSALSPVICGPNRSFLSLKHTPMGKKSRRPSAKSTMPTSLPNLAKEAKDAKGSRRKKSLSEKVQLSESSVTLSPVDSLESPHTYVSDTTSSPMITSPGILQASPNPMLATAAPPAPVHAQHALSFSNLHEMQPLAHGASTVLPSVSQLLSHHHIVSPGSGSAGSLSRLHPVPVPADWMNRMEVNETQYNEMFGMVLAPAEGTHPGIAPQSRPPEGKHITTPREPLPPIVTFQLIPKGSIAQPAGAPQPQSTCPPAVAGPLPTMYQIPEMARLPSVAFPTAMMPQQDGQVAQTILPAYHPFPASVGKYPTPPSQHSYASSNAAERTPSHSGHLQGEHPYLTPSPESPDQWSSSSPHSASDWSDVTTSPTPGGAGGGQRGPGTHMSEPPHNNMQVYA

The first assay addresses Neurogenic locus notch homolog protein 2 (Homo sapiens) (UniProt Q04721). In words: Notch2 binders on small-molecule microarrays, primary screen, biochemical, small-molecule microarray, 635 nm fluorescence, stem cell growth factors (AID 1073). Particulars: Notch2 binding, higher = more signal.
As to `CC(C)C[C@@H]1NC(=O)[C@H]2C[C@@H](C(=O)NCCCCCCNC(=O)CS)[C@@H](c3cccc(OCCO)c3)N2C1=O`, the composite z-score turned out to be 1.39.

In the case of `CCOC(=O)C1=CCC(c2ccc([N+](=O)[O-])cc2)N(S(=O)(=O)c2ccc(C)cc2)C1` (centres undefined), the composite z-score amounted to 0.716.

Turning to `CN(C)CCCNC(=O)[C@@]1(Cc2ccccc2I)c2ccccc2C(=O)N(Cc2ccccc2C(F)(F)F)[C@H]1c1ccc(CO)cc1`, the composite z-score was -0.936.

`O=C1OCC=C[C@H]2OC34C=CCN(c5ccc6ccccc6c5)C(=O)[C@H]3N(CCCO)C(=O)[C@@H]4[C@@H]12` (some centres undefined) yielded a composite z-score of -0.894.

In the case of `CC(=O)NCCCC[C@@H]1NC(=O)[C@H]2C[C@@H](C(=O)NCCCCCC[N+](C)(C)C)[C@@H](c3cccc(OCCO)c3)N2C1=O`, the composite z-score came out at 0.117.

`C=CCOC(=O)[C@@H]1[C@H]2C(=O)O[C@H](c3ccccc3)[C@H](c3ccccc3)N2[C@H](c2ccc(OCCOC(=O)[C@@H]3C[C@@H]4C(=O)NCC(=O)N4[C@@H]3c3cccc(OCCO)c3)cc2)[C@@]12C(=O)Nc1ccc(I)cc12` registered a composite z-score of 1.18.

`CC(C)OC(=O)CC(=O)CC(O)c1ccc(C#N)cc1` (centres undefined): the composite z-score turned out to be 1.29.

As to `C=CCNC(=O)[C@H]1[C@@H]2C(=O)O[C@@H](c3ccccc3)[C@@H](c3ccccc3)N2[C@@H](c2ccc(O)cc2)[C@]12C(=O)N(C(=O)OCCOC)c1ccc(C#CCCO)cc12`, the composite z-score came out at 0.0576.

`C=CC[C@@]1(C(=O)O)N=C(c2ccc(OCCCO)cc2)O[C@@H]1c1ccccc1N=[N+]=[N-]` returned a composite z-score of 0.0707.

The compound `CC(=O)NCCCC[C@@H]1NC(=O)[C@@H]2C[C@H](C(=O)NCCCCN(C)C)[C@H](c3ccc(O)cc3)N2C1=O` yielded a composite z-score of -1.09.

The compound `CCOC(=O)C1=C[C@@H](CC)N(S(=O)(=O)c2ccc(C)cc2)[C@H]1c1ccccc1` showed a composite z-score of 1.61.

For the compound `Cc1ccc([C@H]2[C@H](C(=O)O)[C@H](Sc3ccccc3)[C@@H](C(C)C)N2S(=O)(=O)c2ccc(C)cc2)cc1`, the composite z-score worked out at 1.49.

`COCCOC(=O)N1C(=O)[C@@]2(c3cc(C#CCNC(N)=O)ccc31)[C@H](c1ccc(OCCO)cc1)N1[C@H](c3ccccc3)[C@H](c3ccccc3)OC(=O)[C@H]1[C@@H]2C(=O)N1CCc2cc(OC)c(OC)cc2C1` showed a composite z-score of 0.638.

`C=C[C@@H](COC(C)=O)N(Cc1ccc([N+](=O)[O-])cc1)S(=O)(=O)c1ccc(Br)cc1`: the composite z-score was determined as 1.1.

As to `CCCCC(CC)C(O)C1C=CC2C(=O)N(c3ccccc3)C(=O)C2N1Nc1ccccc1` (centres undefined), the composite z-score amounted to 1.46.

For `COC(=O)C[C@H]1O[C@]2(C(=O)N(Cc3ccccc3)c3ccc(NC(C)=O)cc32)[C@@H](C)[C@@H]1[Si](C)(C)c1ccc(OC)cc1`, the composite z-score came out at 1.12.

`COCCOC(=O)N1C(=O)[C@@]2(c3ccccc31)[C@H](C(=O)NC[C@H](O)c1ccccc1)[C@H]1C(=O)O[C@H](c3ccccc3)[C@H](c3ccccc3)N1[C@@H]2c1ccc(OCCO)cc1`: the composite z-score was found to be 1.38.

On to `O=C(O)[C@@]1(Cc2ccccc2)N=C(c2ccc(OCCCO)cc2)O[C@H]1c1ccccc1`, for which the composite z-score was -0.738.

`O=C/C=C/c1ccc2c(c1)OCO2` came in with a composite z-score of -0.24.

In turn, `CCCC[C@@H]1C[C@H]1[C@@H](NC(=O)c1ccc(-c2ccccc2)cc1)c1ccc(-c2ccccc2)cc1` yielded a composite z-score of 0.286.

Consider `C=CCOC(=O)[C@H]1[C@@H]2C(=O)O[C@@H](c3ccccc3)[C@@H](c3ccccc3)N2[C@@H](c2ccc(OCCOC(=O)[C@@H]3C[C@@H]4C(=O)NCC(=O)N4[C@@H]3c3ccc(O)cc3)cc2)[C@]12C(=O)Nc1ccccc12`, for which the composite z-score is -0.111.

`O=C1O[C@@H](c2ccccc2)[C@@H](c2ccccc2)N2[C@@H](c3ccc(O)cc3)[C@]3(C(=O)Nc4ccc(C#CC5=CCCCC5)cc43)[C@@H](C(=O)O)[C@H]12` displayed a composite z-score of 0.798.

In the case of `CC(=O)Nc1cc(Br)ccc1C(=O)O`, the composite z-score was 0.425.

Take `CC(C)(C)OC(=O)CC[C@@]1(C(=O)O)N=C(c2ccc(OCCCO)cc2)O[C@@H]1c1ccccc1N=[N+]=[N-]`: the composite z-score worked out at 0.984.

For another assay, the target named is Pro-neuregulin-1, membrane-bound isoform (Homo sapiens) (UniProt Q02297). The experiment in a line: NRG1 binders on small-molecule microarrays, primary screen, psychiatric disease protein project, biochemical, small-molecule microarray, fluorescence 635/667 (AID 1075).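 Also: score combines 667 nm spot fluorescence with signal to noise.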 Particulars: NRG1 binding, 635 nm fluorescence, higher = more signal.
Sequence of Pro-neuregulin-1, membrane-bound isoform (Homo sapiens) (Q02297 whole entry, looked up, canonical isoform): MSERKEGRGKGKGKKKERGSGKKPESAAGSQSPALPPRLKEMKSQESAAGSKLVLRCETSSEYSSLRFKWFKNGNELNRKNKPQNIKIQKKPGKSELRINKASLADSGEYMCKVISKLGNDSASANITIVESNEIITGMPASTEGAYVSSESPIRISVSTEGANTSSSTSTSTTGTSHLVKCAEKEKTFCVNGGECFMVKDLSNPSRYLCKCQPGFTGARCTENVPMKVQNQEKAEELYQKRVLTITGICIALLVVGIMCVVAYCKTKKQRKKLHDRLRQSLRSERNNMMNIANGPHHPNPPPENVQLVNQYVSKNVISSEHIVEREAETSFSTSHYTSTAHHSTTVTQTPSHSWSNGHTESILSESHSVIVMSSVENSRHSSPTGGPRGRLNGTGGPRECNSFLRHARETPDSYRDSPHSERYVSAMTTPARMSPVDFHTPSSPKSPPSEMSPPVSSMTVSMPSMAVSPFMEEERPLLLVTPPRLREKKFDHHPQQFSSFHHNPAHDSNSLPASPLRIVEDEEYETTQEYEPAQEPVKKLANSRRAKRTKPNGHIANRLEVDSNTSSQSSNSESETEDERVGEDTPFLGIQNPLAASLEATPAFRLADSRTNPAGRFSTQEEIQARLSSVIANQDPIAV
Turning to `COCCOC(=O)N1C(=O)[C@@]2(c3cc(C#CCC(C(=O)OC)C(=O)OC)ccc31)[C@H](c1ccccc1OCCO)N1[C@H](c3ccccc3)[C@H](c3ccccc3)OC(=O)[C@H]1[C@@H]2C(N)=O`, the composite z-score worked out at 1.42.

Compound `CC(C)NC(=O)[C@@H]1c2ccccc2C(=O)N(Cc2ccccc2Cl)[C@H]1c1ccc(CO)cc1` returned a composite z-score of 1.49.

`COc1ccc(CCNC(=O)[C@@]2(c3ccc([N+](=O)[O-])cc3)CC(=O)N(CC34CC5CC(CC(C5)C3)C4)[C@@H]2c2ccc(CO)cc2)cc1` yielded a composite z-score of 1.22.

As for `COc1ccc(CCNC(=O)[C@@H]2c3ccccc3C(=O)N(Cc3ccc(OC(F)(F)F)cc3)[C@H]2c2ccc(CO)cc2)cc1`, the composite z-score came out at 0.75.

Regarding `CCOC(=O)[C@H]1C[C@H]2O[C@@]23C[C@H]1C(=O)N1CCCC1[C@@H]3O[Si](C)(C)C(C)(C)C` (some centres undefined), the composite z-score was -0.333.

In turn, `Cc1cc(C)cc(N2C(=O)CS(=O)(=O)C2c2cccc([N+](=O)[O-])c2)c1` (centres undefined) displayed a composite z-score of 1.63.

On to `O=C(CS)NCCCCCCNC(=O)[C@H]1C[C@H]2C(=O)N3CCC[C@H]3C(=O)N2[C@H]1c1cccc(OCCO)c1`, for which the composite z-score amounted to 1.23.

The compound `C=CC(COC(C)=O)NS(=O)(=O)c1ccc(Br)cc1` (centres undefined) displayed a composite z-score of 0.0456.

Regarding `CCCC[C@H]1OB(O)C[C@H]2C1=C(C)C[C@H]1C(=O)N(Cc3ccccc3)C(=O)[C@H]12`, the composite z-score came to 0.421.

On to `O=C1OCCC/C=C\[C@H]2OC34C=CCN(Cn5nnc6ccccc65)C(=O)[C@H]3N(CCCCCO)C(=O)[C@@H]4C12` (some centres undefined), for which the composite z-score amounted to 0.865.

On to `CC(C)C[C@@H]1NC(=O)[C@@H]2C[C@H](C(=O)NCCCCCC[N+](C)(C)C)[C@H](c3ccc(O)cc3)N2C1=O`, for which the composite z-score is 1.57.

Compound `CC(C)C[C@@H]1NC(=O)[C@H]2C[C@@H](C(=O)NCCCCCCNC(=O)CS)[C@@H](c3cccc(OCCO)c3)N2C1=O` displayed a composite z-score of 1.24.

Turning to `CCOC(=O)C1=CCC(c2ccc([N+](=O)[O-])cc2)N(S(=O)(=O)c2ccc(C)cc2)C1` (centres undefined), the composite z-score was 0.459.

In turn, `CN(C)CCCNC(=O)[C@@]1(Cc2ccccc2I)c2ccccc2C(=O)N(Cc2ccccc2C(F)(F)F)[C@H]1c1ccc(CO)cc1` registered a composite z-score of 1.74.

In the case of `O=C1OCC=C[C@H]2OC34C=CCN(c5ccc6ccccc6c5)C(=O)[C@H]3N(CCCO)C(=O)[C@@H]4[C@@H]12` (some centres undefined), the composite z-score is -0.0772.

Compound `CC(=O)NCCCC[C@@H]1NC(=O)[C@H]2C[C@@H](C(=O)NCCCCCC[N+](C)(C)C)[C@@H](c3cccc(OCCO)c3)N2C1=O` returned a composite z-score of 1.5.

Compound `C=CCOC(=O)[C@@H]1[C@H]2C(=O)O[C@H](c3ccccc3)[C@H](c3ccccc3)N2[C@H](c2ccc(OCCOC(=O)[C@@H]3C[C@@H]4C(=O)NCC(=O)N4[C@@H]3c3cccc(OCCO)c3)cc2)[C@@]12C(=O)Nc1ccc(I)cc12` came in with a composite z-score of 1.29.

As for `CC(C)OC(=O)CC(=O)CC(O)c1ccc(C#N)cc1` (centres undefined), the composite z-score was 0.366.

For `C=CCNC(=O)[C@H]1[C@@H]2C(=O)O[C@@H](c3ccccc3)[C@@H](c3ccccc3)N2[C@@H](c2ccc(O)cc2)[C@]12C(=O)N(C(=O)OCCOC)c1ccc(C#CCCO)cc12`, the composite z-score was determined as 1.33.

Turning to `C=CC[C@@]1(C(=O)O)N=C(c2ccc(OCCCO)cc2)O[C@@H]1c1ccccc1N=[N+]=[N-]`, the composite z-score stood at 0.915.

The compound `CC(=O)NCCCC[C@@H]1NC(=O)[C@@H]2C[C@H](C(=O)NCCCCN(C)C)[C@H](c3ccc(O)cc3)N2C1=O` came in with a composite z-score of -0.463.

Regarding `CCOC(=O)C1=C[C@@H](CC)N(S(=O)(=O)c2ccc(C)cc2)[C@H]1c1ccccc1`, the composite z-score was found to be 1.1.

Turning to `Cc1ccc([C@H]2[C@H](C(=O)O)[C@H](Sc3ccccc3)[C@@H](C(C)C)N2S(=O)(=O)c2ccc(C)cc2)cc1`, the composite z-score came out at 1.78.

As to `COCCOC(=O)N1C(=O)[C@@]2(c3cc(C#CCNC(N)=O)ccc31)[C@H](c1ccc(OCCO)cc1)N1[C@H](c3ccccc3)[C@H](c3ccccc3)OC(=O)[C@H]1[C@@H]2C(=O)N1CCc2cc(OC)c(OC)cc2C1`, the composite z-score came out at 0.156.

For `C=C[C@@H](COC(C)=O)N(Cc1ccc([N+](=O)[O-])cc1)S(=O)(=O)c1ccc(Br)cc1`, the composite z-score came out at 0.668.

`CCCCC(CC)C(O)C1C=CC2C(=O)N(c3ccccc3)C(=O)C2N1Nc1ccccc1` (centres undefined) registered a composite z-score of 0.796.

`COC(=O)C[C@H]1O[C@]2(C(=O)N(Cc3ccccc3)c3ccc(NC(C)=O)cc32)[C@@H](C)[C@@H]1[Si](C)(C)c1ccc(OC)cc1`: the composite z-score worked out at 0.264.

`COCCOC(=O)N1C(=O)[C@@]2(c3ccccc31)[C@H](C(=O)NC[C@H](O)c1ccccc1)[C@H]1C(=O)O[C@H](c3ccccc3)[C@H](c3ccccc3)N1[C@@H]2c1ccc(OCCO)cc1` had a composite z-score of 0.977.

In turn, `O=C(O)[C@@]1(Cc2ccccc2)N=C(c2ccc(OCCCO)cc2)O[C@H]1c1ccccc1` returned a composite z-score of 1.91.

In the case of `O=C/C=C/c1ccc2c(c1)OCO2`, the composite z-score was -0.31.

Turning to `CCCC[C@@H]1C[C@H]1[C@@H](NC(=O)c1ccc(-c2ccccc2)cc1)c1ccc(-c2ccccc2)cc1`, the composite z-score was 0.0352.

In turn, `C=CCOC(=O)[C@H]1[C@@H]2C(=O)O[C@@H](c3ccccc3)[C@@H](c3ccccc3)N2[C@@H](c2ccc(OCCOC(=O)[C@@H]3C[C@@H]4C(=O)NCC(=O)N4[C@@H]3c3ccc(O)cc3)cc2)[C@]12C(=O)Nc1ccccc12` yielded a composite z-score of -0.373.

In the case of `O=C1O[C@@H](c2ccccc2)[C@@H](c2ccccc2)N2[C@@H](c3ccc(O)cc3)[C@]3(C(=O)Nc4ccc(C#CC5=CCCCC5)cc43)[C@@H](C(=O)O)[C@H]12`, the composite z-score was determined as 1.2.

As to `CC(=O)Nc1cc(Br)ccc1C(=O)O`, the composite z-score turned out to be 0.541.

For `CC(C)(C)OC(=O)CC[C@@]1(C(=O)O)N=C(c2ccc(OCCCO)cc2)O[C@@H]1c1ccccc1N=[N+]=[N-]`, the composite z-score turned out to be 1.
